# Test results reported in publication PMC7862700, “An all-to-all approach to the identification of sequence-specific readers for epigenetic DNA modifications on cytosine”.
# Key:
# Test in all cases: DAPPL (digital affinity profiling via proximity ligation, sequencing); 10 mM Tris-HCl pH 7.5, 50 mM NaCl, 1 mM DTT, 4% glycerol, room temperature, 30 min; GST-TFs on glutathione beads, 16-mer random dsDNA library, 0.1% formaldehyde crosslink after washing; high values mean tight binding
# [1] = target: T1, FLI1 (Homo sapiens, UniProt Q01543 1-452); settings: protein: recombinant; tags: N-terminal GST; dsDNA, one strand shown
# T1 sequence: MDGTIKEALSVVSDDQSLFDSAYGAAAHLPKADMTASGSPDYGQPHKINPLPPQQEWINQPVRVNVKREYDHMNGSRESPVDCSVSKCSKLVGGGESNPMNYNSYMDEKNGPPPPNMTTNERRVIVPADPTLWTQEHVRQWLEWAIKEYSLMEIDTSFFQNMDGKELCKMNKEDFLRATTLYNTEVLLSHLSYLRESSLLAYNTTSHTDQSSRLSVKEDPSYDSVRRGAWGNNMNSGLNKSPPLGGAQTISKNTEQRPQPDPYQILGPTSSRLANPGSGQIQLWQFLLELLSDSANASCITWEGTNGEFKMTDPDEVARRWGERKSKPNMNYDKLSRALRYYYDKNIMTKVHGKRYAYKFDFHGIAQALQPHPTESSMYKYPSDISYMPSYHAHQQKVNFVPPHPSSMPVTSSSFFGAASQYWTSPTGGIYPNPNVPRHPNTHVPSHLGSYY
# Method in brief: (§1)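 Each value of binding signal is a hexamer's read frequency for a factor divided by the same hexamer's frequency in the tag-only sample. Barcoded, bead-captured GST fusions of human transcription factors made in yeast were pooled with that sample and incubated with 200 nmole of a random double-stranded 16-mer DNA library in Tris/NaCl/DTT/glycerol buffer at room temperature for 30 min. Washing, 0.1% formaldehyde crosslinking, proximity ligation, PCR and Illumina NextSeq500 sequencing followed.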
# [2] = target: T2, ELK1 (Homo sapiens, UniProt P19419 1-428); settings: protein: recombinant; tags: N-terminal GST; dsDNA, one strand shown
# T2 sequence: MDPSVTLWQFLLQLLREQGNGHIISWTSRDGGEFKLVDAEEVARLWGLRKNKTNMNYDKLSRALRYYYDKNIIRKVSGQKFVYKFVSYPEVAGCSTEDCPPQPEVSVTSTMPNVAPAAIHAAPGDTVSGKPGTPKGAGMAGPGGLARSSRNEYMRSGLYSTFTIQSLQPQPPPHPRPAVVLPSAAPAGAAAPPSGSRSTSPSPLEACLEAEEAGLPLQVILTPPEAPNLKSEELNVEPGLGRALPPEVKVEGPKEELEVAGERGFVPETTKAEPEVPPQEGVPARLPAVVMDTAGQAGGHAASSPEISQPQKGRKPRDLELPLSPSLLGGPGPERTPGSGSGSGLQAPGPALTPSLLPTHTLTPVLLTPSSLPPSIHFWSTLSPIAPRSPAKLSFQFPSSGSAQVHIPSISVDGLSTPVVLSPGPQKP
# Method in brief: as §1
# [3] = target: T3, GABPA (Homo sapiens, UniProt Q06546 1-454); settings: protein: recombinant; tags: N-terminal GST; dsDNA, one strand shown
# T3 sequence: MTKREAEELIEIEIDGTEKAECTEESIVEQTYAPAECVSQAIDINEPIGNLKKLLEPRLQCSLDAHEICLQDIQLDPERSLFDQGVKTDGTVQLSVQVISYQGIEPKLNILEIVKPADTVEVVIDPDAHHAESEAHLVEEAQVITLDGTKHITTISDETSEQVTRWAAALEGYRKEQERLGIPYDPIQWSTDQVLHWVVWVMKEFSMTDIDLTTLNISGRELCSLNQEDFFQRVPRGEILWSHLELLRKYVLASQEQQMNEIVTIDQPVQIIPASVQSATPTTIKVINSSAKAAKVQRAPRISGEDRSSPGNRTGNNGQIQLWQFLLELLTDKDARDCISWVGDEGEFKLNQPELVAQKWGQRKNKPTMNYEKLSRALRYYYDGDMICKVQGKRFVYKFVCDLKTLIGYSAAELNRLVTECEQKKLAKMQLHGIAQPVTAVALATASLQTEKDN
# Method in brief: as §1
# [4] = target: T4, ERG (Homo sapiens, UniProt P11308 1-479); settings: protein: recombinant; tags: N-terminal GST; dsDNA, one strand shown
# T4 sequence: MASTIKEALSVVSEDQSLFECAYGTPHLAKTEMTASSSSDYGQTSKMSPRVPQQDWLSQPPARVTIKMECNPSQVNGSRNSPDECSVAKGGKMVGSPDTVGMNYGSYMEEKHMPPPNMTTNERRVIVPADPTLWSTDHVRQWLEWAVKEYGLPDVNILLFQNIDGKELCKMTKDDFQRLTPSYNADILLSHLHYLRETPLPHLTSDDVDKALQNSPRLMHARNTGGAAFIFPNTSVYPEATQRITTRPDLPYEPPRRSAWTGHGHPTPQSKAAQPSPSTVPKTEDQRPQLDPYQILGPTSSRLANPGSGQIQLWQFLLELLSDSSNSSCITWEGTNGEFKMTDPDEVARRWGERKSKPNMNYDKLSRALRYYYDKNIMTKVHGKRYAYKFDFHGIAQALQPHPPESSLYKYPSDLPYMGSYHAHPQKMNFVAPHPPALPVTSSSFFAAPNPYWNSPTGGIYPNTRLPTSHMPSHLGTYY
# Method in brief: as §1
# [5] = target: ELF1 (Homo sapiens, UniProt P32519 1-619); settings: protein: recombinant; tags: N-terminal GST; dsDNA, one strand shown
# Method in brief: as §1
# [6] = target: T5, EHF (Homo sapiens, UniProt Q9NZC4 1-300); settings: protein: recombinant; tags: N-terminal GST; dsDNA, one strand shown
# T5 sequence: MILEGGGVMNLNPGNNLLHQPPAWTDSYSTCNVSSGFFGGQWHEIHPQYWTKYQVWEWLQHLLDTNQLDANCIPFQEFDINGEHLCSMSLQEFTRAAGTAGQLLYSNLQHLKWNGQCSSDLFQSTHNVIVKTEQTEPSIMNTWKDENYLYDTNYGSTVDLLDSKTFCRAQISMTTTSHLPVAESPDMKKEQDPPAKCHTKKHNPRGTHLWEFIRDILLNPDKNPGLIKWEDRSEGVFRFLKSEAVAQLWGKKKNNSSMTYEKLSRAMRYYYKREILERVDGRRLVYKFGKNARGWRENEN
# Method in brief: as §1
# [7] = target: SPI1 (Homo sapiens, UniProt P17947 1-270); settings: protein: recombinant; tags: N-terminal GST; dsDNA, one strand shown
# Method in brief: as §1
# [8] = target: SPIB (Homo sapiens, UniProt Q01892 1-262); settings: protein: recombinant; tags: N-terminal GST; dsDNA, one strand shown
# Method in brief: as §1
# [9] = target: T6, ELK3 (Homo sapiens, UniProt P41970 1-407); settings: protein: recombinant; tags: N-terminal GST; dsDNA, one strand shown
# T6 sequence: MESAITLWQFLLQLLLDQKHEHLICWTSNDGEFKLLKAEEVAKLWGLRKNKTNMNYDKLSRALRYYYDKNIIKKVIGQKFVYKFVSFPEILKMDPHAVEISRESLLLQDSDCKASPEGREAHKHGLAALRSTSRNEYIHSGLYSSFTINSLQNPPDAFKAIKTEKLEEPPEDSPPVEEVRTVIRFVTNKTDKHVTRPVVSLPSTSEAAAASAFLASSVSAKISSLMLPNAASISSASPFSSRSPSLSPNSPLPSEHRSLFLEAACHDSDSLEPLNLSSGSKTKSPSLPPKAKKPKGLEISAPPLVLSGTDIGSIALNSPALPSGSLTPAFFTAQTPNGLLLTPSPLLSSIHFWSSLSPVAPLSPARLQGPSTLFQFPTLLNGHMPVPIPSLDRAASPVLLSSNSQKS
# Method in brief: as §1
# [10] = target: T7, FEV (Homo sapiens, UniProt Q99581 1-238); settings: protein: recombinant; tags: N-terminal GST; dsDNA, one strand shown
# T7 sequence: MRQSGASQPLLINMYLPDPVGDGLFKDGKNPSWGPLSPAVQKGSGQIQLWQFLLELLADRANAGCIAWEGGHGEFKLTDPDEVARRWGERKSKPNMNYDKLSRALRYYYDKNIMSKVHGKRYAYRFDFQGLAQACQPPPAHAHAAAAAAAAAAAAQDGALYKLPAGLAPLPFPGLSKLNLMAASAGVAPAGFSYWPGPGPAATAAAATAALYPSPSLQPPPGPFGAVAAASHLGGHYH
# Method in brief: as §1
# [11] = target: ETV5 (Homo sapiens, UniProt P41161 1-510); settings: protein: recombinant; tags: N-terminal GST; dsDNA, one strand shown
# Method in brief: as §1
# [12] = target: HSF1 (Homo sapiens, UniProt Q00613 1-529); settings: protein: recombinant; tags: N-terminal GST; chain copies: 3; dsDNA, one strand shown
# Method in brief: as §1
# [13] = target: T8, SPIC (Homo sapiens, UniProt Q8N5J4 1-248); settings: protein: recombinant; tags: N-terminal GST; dsDNA, one strand shown
# T8 sequence: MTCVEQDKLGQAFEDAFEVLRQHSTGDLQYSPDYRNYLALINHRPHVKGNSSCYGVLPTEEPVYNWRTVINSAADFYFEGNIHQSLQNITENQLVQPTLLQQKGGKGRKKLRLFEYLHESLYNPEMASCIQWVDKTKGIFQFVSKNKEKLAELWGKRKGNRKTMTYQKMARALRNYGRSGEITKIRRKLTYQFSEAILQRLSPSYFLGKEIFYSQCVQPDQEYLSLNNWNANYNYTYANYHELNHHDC
# Method in brief: as §1
# [14] = target: ELF4 (Homo sapiens, UniProt Q99607 1-663); settings: protein: recombinant; tags: N-terminal GST; dsDNA, one strand shown
# Method in brief: as §1
# [15] = target: T9, ELK4 (Homo sapiens, UniProt P28324-2 1-405); settings: protein: recombinant; tags: N-terminal GST; dsDNA, one strand shown
# T9 sequence: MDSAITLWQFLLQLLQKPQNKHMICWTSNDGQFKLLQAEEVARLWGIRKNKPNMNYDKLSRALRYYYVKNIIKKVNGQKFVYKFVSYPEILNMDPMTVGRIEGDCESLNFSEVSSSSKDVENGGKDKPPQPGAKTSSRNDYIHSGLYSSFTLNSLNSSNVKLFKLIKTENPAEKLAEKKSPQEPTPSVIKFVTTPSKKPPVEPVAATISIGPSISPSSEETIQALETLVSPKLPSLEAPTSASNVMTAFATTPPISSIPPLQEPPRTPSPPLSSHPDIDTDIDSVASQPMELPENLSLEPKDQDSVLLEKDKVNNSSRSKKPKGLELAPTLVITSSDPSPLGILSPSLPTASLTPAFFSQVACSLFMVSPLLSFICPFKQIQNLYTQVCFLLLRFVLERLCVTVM
# Method in brief: as §1
# [16] = target: T10, ETV2 (Homo sapiens, UniProt O00321 1-342); settings: protein: recombinant; tags: N-terminal GST; dsDNA, one strand shown
# T10 sequence: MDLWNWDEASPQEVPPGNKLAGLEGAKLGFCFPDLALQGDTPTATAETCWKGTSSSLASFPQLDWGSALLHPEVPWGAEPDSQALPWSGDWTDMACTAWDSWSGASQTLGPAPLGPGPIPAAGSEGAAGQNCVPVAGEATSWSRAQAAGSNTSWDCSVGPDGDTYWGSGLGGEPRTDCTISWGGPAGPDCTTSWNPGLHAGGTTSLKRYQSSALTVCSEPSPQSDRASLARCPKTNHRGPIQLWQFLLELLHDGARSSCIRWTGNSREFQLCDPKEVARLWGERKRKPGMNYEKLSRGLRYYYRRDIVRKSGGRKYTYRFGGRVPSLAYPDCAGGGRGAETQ
# Method in brief: as §1
# [17] = target: T11, ELF3 (Homo sapiens, UniProt P78545 1-371); settings: protein: recombinant; tags: N-terminal GST; dsDNA, one strand shown
# T11 sequence: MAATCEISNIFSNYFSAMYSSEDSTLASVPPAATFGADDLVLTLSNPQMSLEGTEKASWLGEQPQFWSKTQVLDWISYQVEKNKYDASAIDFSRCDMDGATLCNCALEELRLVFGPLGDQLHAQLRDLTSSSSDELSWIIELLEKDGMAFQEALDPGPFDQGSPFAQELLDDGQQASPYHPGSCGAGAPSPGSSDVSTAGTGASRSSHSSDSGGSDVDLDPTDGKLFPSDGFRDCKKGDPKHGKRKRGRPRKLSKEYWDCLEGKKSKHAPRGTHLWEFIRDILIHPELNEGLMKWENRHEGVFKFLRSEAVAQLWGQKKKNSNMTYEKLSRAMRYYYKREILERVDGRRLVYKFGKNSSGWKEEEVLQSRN
# Method in brief: as §1
# [18] = target: CRX (Homo sapiens, UniProt O43186 1-299); settings: protein: recombinant; tags: N-terminal GST; dsDNA, one strand shown
# Method in brief: as §1
# [19] = target: ETV1 (Homo sapiens, UniProt P50549 1-477); settings: protein: recombinant; tags: N-terminal GST; dsDNA, one strand shown
# Method in brief: as §1
# Chain of ELF4 (Q99607 whole entry): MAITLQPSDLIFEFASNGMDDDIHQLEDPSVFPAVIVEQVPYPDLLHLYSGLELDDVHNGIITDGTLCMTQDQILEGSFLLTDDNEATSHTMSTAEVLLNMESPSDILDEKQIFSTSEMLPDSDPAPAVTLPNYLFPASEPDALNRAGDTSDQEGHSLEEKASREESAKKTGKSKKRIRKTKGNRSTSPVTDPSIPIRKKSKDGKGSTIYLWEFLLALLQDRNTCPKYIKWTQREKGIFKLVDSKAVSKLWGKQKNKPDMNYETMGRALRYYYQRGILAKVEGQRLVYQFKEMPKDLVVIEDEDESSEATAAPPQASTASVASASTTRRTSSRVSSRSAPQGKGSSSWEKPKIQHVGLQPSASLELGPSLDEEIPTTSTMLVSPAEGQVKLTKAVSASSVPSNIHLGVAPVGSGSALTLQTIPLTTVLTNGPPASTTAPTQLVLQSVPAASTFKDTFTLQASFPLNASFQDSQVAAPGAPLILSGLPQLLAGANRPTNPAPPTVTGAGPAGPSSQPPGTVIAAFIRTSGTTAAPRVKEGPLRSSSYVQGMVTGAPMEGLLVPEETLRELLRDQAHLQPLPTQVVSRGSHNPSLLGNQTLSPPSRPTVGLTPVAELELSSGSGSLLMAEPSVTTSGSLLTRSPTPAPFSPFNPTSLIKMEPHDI
# Chain of ETV1 (P50549 whole entry): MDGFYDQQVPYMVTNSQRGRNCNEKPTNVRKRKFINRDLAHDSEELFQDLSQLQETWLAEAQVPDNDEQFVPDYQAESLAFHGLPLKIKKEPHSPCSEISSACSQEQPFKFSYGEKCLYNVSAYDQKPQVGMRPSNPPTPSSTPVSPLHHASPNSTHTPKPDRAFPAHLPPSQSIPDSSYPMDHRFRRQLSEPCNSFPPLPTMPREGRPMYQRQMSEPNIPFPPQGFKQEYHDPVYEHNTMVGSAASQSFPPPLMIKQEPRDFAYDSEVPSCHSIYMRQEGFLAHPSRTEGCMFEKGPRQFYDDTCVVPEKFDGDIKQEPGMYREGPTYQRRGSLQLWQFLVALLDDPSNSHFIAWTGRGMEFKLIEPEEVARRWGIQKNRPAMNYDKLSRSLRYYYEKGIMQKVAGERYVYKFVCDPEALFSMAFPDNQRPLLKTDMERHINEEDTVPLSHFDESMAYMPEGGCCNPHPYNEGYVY
# Chain of ETV5 (P41161 whole entry): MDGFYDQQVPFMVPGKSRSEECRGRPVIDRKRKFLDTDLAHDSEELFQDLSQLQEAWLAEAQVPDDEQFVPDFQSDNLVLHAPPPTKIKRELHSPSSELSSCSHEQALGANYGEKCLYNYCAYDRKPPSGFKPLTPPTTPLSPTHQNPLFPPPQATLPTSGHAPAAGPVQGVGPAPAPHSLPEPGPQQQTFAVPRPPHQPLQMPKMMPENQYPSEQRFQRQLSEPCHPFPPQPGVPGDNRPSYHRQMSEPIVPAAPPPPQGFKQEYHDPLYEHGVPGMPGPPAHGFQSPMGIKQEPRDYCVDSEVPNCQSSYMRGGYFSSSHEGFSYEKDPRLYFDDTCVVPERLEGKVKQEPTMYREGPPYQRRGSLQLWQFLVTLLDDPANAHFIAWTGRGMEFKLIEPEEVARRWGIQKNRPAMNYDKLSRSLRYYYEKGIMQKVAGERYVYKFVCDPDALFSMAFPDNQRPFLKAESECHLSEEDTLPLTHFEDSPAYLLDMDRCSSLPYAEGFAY
# Chain of HSF1 (Q00613 whole entry): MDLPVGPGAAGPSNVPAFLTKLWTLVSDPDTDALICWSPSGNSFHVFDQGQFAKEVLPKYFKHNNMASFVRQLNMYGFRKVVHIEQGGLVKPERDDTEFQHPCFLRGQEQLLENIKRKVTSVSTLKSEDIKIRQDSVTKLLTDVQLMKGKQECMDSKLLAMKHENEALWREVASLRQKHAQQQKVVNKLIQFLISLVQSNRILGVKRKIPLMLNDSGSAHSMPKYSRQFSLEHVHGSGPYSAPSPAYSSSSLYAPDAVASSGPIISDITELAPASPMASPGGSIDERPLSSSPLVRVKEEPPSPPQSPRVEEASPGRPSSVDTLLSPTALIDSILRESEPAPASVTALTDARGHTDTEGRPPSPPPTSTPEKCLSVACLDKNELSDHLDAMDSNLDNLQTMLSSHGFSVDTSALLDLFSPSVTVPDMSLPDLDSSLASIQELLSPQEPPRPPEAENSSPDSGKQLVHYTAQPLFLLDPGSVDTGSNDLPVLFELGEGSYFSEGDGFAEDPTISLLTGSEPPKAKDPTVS
# Chain of CRX (O43186 whole entry): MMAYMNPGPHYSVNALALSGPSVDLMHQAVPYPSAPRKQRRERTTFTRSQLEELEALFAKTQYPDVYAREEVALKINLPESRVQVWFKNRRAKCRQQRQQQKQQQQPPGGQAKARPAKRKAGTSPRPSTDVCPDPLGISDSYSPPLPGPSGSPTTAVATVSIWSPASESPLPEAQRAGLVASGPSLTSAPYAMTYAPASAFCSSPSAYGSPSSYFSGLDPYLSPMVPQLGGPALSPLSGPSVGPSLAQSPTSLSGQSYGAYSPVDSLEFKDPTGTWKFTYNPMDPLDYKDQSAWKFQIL
# Chain of ELF1 (P32519 whole entry): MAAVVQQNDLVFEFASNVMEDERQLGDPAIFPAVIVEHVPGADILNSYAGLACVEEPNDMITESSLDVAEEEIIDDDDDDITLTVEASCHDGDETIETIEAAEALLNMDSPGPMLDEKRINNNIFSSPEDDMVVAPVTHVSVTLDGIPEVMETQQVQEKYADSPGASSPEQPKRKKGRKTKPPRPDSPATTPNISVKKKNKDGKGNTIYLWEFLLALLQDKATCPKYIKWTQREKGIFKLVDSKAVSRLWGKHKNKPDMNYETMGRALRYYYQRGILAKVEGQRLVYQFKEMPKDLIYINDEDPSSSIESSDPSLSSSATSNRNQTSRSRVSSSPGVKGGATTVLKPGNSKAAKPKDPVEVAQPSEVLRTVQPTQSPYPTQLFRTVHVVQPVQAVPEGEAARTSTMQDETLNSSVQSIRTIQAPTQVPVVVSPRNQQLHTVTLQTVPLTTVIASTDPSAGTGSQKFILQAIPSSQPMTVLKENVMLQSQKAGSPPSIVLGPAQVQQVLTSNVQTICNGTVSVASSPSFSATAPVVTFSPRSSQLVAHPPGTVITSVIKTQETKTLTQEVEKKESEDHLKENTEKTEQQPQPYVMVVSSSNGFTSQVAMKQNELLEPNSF
# Chain of SPIB (Q01892 whole entry): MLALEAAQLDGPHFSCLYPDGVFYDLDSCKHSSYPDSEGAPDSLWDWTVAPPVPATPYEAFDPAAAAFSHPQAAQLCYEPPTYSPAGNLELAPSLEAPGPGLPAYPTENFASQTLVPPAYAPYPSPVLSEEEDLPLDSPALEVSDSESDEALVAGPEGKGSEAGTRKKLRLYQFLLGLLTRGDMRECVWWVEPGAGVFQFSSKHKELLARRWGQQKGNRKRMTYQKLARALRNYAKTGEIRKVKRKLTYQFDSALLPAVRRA
sequence,measurement,setting,value
TCCCTG,binding signal,[1],"1.28 fold enrichment (6-mer frequency, TF over GST control)"
same,binding signal,[2],"1.25 fold enrichment (6-mer frequency, TF over GST control)"
same,binding signal,[3],"1.36 fold enrichment (6-mer frequency, TF over GST control)"
same,binding signal,[4],"1.28 fold enrichment (6-mer frequency, TF over GST control)"
same,binding signal,[5],"1.32 fold enrichment (6-mer frequency, TF over GST control)"
same,binding signal,[6],"1.33 fold enrichment (6-mer frequency, TF over GST control)"
same,binding signal,[7],"1.29 fold enrichment (6-mer frequency, TF over GST control)"
same,binding signal,[8],"1.35 fold enrichment (6-mer frequency, TF over GST control)"
same,binding signal,[9],"1.14 fold enrichment (6-mer frequency, TF over GST control)"
same,binding signal,[10],"1.28 fold enrichment (6-mer frequency, TF over GST control)"
same,binding signal,[11],"1.35 fold enrichment (6-mer frequency, TF over GST control)"
same,binding signal,[12],"1.24 fold enrichment (6-mer frequency, TF over GST control)"
same,binding signal,[13],"1.38 fold enrichment (6-mer frequency, TF over GST control)"
same,binding signal,[14],"1.31 fold enrichment (6-mer frequency, TF over GST control)"
same,binding signal,[15],"1.19 fold enrichment (6-mer frequency, TF over GST control)"
same,binding signal,[16],"1.38 fold enrichment (6-mer frequency, TF over GST control)"
same,binding signal,[17],"1.2 fold enrichment (6-mer frequency, TF over GST control)"
same,binding signal,[18],"1.3 fold enrichment (6-mer frequency, TF over GST control)"
same,binding signal,[19],"1.35 fold enrichment (6-mer frequency, TF over GST control)"
